The results in this text go back to PubChem BioAssay (NCATS).

Inconclusive results are not listed. Activity calls are given as the source filed them. Calls follow the shape of the dose curve; as a rule, active = well fitted curve in the direction sought with a large enough effect; inconclusive = small, poorly fitted or top-dose-only effect, or another doubt; inactive = no such curve, though single readings can be large; an effect the other way counts as inactive or inconclusive.

Sequence of Protein phosphatase 1D (Homo sapiens) (O15297 whole entry, looked up): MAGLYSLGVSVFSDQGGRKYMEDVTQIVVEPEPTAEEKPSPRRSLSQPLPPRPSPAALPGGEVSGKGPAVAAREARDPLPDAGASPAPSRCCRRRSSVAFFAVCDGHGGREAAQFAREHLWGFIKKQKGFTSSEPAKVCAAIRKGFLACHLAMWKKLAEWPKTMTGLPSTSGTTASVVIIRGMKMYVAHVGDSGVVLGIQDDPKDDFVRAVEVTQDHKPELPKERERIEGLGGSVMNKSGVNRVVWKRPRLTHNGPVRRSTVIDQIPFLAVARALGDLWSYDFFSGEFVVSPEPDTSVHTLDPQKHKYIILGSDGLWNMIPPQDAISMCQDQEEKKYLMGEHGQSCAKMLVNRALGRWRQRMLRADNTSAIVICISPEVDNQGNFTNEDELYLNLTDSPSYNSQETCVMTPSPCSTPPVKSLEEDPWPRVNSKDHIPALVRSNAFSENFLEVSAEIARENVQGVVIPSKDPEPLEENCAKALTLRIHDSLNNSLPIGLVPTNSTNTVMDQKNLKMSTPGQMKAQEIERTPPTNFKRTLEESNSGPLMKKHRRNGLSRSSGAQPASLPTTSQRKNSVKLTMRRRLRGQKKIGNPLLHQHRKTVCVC

Test system in one experiment: not listed separately
Kind of experiment: qHTS to identify inhibitors of the type 1 interferon - major histocompatibility complex class I in skeletal muscle: primary screen against the NCATS Pharmaceutical Collection (AID 1347407).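 Also: luminescence of HiBiT knocked into endogenous HLA-B as interferon-induced MHC class I level; % is scaled to controls: 0 for no effect and ±100 for the full control effect.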 The settings on record: human skeletal muscle cells, IFN-b-induced MHC-I HiBiT luminescence, 24 h; series mostly up to 45.9 µM; activity change, negative = inhibition: at the top concentration. The method, boiled down:
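Cells were seeded with 4 ng/ml IFN-beta, incubated 1 h, then dosed with compounds over eight 1:5 steps up to 46 uM final. After 24 h at 37 C, HiBiT lytic reagent was added and luminescence read after 10 min lysis in the dark.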
For orientation: In qHTS, concentration-response curves come from the screen itself.
Turning to `CC(C)(C)NC[C@H](O)COc1cccc2c1CCCC2=O`, the “activity change, negative = inhibition” value was 5.82% (inactive).
Still for that read-out and setting: under `NC(=S)N/N=C/c1cccnc1` stands 9.04% (inactive).
As for `O=S(c1cc(Cl)cc(Cl)c1O)c1cc(Cl)cc(Cl)c1O`, the “activity change, negative = inhibition” value was 1.78% (inactive).
On the same count and under the same terms, under `NC(=O)n1c(O)c(C(=O)c2cccs2)c2cc(Cl)ccc21` stands -28.2% (inactive); under `O=C(O)Cc1csc(-c2ccc(Cl)cc2)n1`, 8.87% (inactive).
On to `CCCc1ncc(C[n+]2ccccc2C)c(N)n1`, for which the “activity change, negative = inhibition” value was -3.73% (inactive).
`O=C(NC1CCN(CCc2c[nH]c3ccccc23)CC1)c1ccccc1`: the “activity change, negative = inhibition” value is 0.841% (inactive).
Take `O=C(N/N=C/c1ccc([N+](=O)[O-])o1)c1ccc(O)cc1`: the “activity change, negative = inhibition” value was -23.1% (inactive).
The same measure, in the same setting: under `FC(F)(F)C(F)(F)C(F)(F)C(F)(F)C(F)(F)C(F)(F)C(F)(F)C(F)(F)Br` stands -10.5% (inactive).
The same measure, in the same setting: under `CNCCc1ccccn1` stands -20.8% (inactive).
Still for that read-out and setting: next, `CC(C(=O)O)c1cccc(Oc2ccccc2)c1` (centres undefined): -15.3% (inactive); `CN1CCc2cccc3c2[C@H]1Cc1ccc(O)c(O)c1-3`: -7.87% (inactive); `CCN(CC)CCNC(=O)COc1ccc(OC)cc1`: 0.899% (inactive).
In the case of `CC(=O)N[C@@H](CCC(=O)O)C(=O)O`, the “activity change, negative = inhibition” value was -1.06% (inactive).
The same measure, in the same setting: under `CC(=O)Nc1ccc(OC(=O)c2ccccc2OC(C)=O)cc1` stands 5.71% (inactive); under `CC(=O)NO`, -9.64% (inactive); under `CCN(CC)CCOC(=O)C1(c2ccccc2)CCCC1`, 1.02% (inactive).
On the same count and under the same terms, under `Cc1ncc(CO)c(C=O)c1O` stands 11.3% (inactive); under `CC(C)[N+](C)(C)CC(O)COc1cccc2ccccc12` (centres undefined), -15.6% (inactive); under `O=C(Oc1cccc2cccnc12)c1ccccc1`, -0.7% (inactive).
The same measure, in the same setting: next, `NS(=O)(=O)c1cc(C(=O)O)cc(N2CCCC2)c1Oc1ccccc1`: 1.24% (inactive); `Nc1ccc(S(=O)(=O)NCc2ccccc2)cc1`: 5.85% (inactive).
In the case of `CCOc1ccc(NC(C)=O)cc1`, the “activity change, negative = inhibition” value is -6.01% (inactive).
On the same count and under the same terms, next, `CC(=O)OCC1=C(C(=O)O)N2C(=O)[C@@H](NC(=O)CSc3ccncc3)[C@H]2SC1`: -5.17% (inactive).
The same measure, in the same setting: next, `CCCCCCCCCCCCSCCOCCO`: -2.19% (inactive); `O=C(O)C1(C(=O)O)CCC1.[NH2-].[NH2-].[Pt+2]`: 1.28% (inactive).
The same measure, in the same setting: next, `O=C(O)CCC(=O)Nc1ccc(S(=O)(=O)Nc2nccs2)cc1`: 1.96% (inactive); `O=C1C(=O)c2ccccc2C(O)=C1C1CCC(c2ccc(Cl)cc2)CC1` (centres undefined): -2.81% (inactive); `Cl/C(=C\n1cncn1)c1ccc(Cl)cc1Cl`: 0.386% (inactive).
As to `COc1ccc(CN(CCN(C)C)c2ncccn2)cc1`, the “activity change, negative = inhibition” value is 3.95% (inactive).
In the case of `COC(=O)C(c1ccccc1Cl)N1CCc2sccc2C1` (centres undefined), the “activity change, negative = inhibition” value is -17% (inactive).
As to `CC(=O)NCCCCCC(=O)O`, the “activity change, negative = inhibition” value is 0.603% (inactive).
Still for that read-out and setting: next, `CCN1/C(=C/C=C/c2sc3ccccc3[n+]2CC)Sc2ccccc21`: 5.88% [at 19 µM] (inactive); `CCCCNc1ccc(C(=O)OCCOCCOCCOCCOCCOCCOCCOCCOCCOC)cc1`: -1.72% (inactive); `CC(C)Cc1ccc(CC(=O)O)cc1`: -10.2% (inactive).
Same read-out and setting: under `CN1CCN(c2cc3c(cc2F)c(=O)c(C(=O)O)cn3-c2ccc(F)cc2)CC1` stands -9.9% (inactive).

Another experiment has as its target Protein phosphatase 1D (Homo sapiens) (UniProt O15297). Kind of experiment: RapidFire Mass Spectrometry qHTS Assay for Modulators of WT P53-Induced Phosphatase 1 (WIP1) (AID 1347424).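 Also: amount of dephosphorylated VEPPL-S-QETFS peptide product formed by WIP1.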 Also: potency is read from the fitted curve at half-maximal effect.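 As to activity change, negative = inhibition: plate controls were DMSO wells for no effect and GSK830371 inhibitor control at 10 µM for full effect.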 Particulars: WIP1 dephosphorylation of phosphopeptide, RapidFire MS; series mostly up to 63 µM; activity change, negative = inhibition: at the top concentration. The method, boiled down:
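WIP1 (10 nM final) was preincubated 1 h at room temperature with compounds in Tris-HCl pH 7.5, 30 mM MgCl2, TCEP, EGTA, BSA; 2 uM VEPPL-pS-QETFS phosphopeptide was added for 5 min, quenched with formic acid, and dephosphorylated product quantified by RapidFire MS.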
For `O=S(c1cc(Cl)cc(Cl)c1O)c1cc(Cl)cc(Cl)c1O`, the Potency is 31.6 µM (active).
Consider `NC(=O)n1c(O)c(C(=O)c2cccs2)c2cc(Cl)ccc21`, for which the “activity change, negative = inhibition” value was -25.1% (inactive).
Same read-out and setting: next, `O=C(O)Cc1csc(-c2ccc(Cl)cc2)n1`: -8.16% (inactive).
As to `CCCc1ncc(C[n+]2ccccc2C)c(N)n1`, the “activity change, negative = inhibition” value is -0.643% (inactive).
Regarding `O=C(NC1CCN(CCc2c[nH]c3ccccc23)CC1)c1ccccc1`, the “activity change, negative = inhibition” value was -5.21% (inactive).
For `CN1CCc2cccc3c2[C@H]1Cc1ccc(O)c(O)c1-3`, the “activity change, negative = inhibition” value was 3.48% (inactive).
As for `CC(=O)Nc1ccc(OC(=O)c2ccccc2OC(C)=O)cc1`, the “activity change, negative = inhibition” value was 4.49% (inactive).
Same read-out and setting: next, `CCN(CC)CCOC(=O)C1(c2ccccc2)CCCC1`: 2.06% (inactive); `Cc1ncc(CO)c(C=O)c1O`: 0.168% (inactive).
For the compound `O=C(O)C1(C(=O)O)CCC1.[NH2-].[NH2-].[Pt+2]`, the Potency is 11.2 µM (active).

The target is the same in a further experiment. Kind of experiment: Rhodamine-PBP qHTS Assay for Modulators of WT P53-Induced Phosphatase 1 (WIP1) (AID 1347425). Also: % of control where 0% means no effect. Particulars: recombinant WIP1, Rhodamine-PBP phosphate fluorescence, real-time; series mostly up to 57.5 µM; activity change, negative = inhibition: at the top concentration. The method, boiled down:
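The read-out is the change in Rhodamine-PBP fluorescence (f1 - f0, ex 525/em 598 nm) as Pi is released, read each minute for 11 min. Final reaction: 5 nM WIP1, 10 uM phosphopeptide VEPPL-pS-QETFS, 10 uM Rh-PBP, 50 mM Tris-HCl pH 7.5, 30 mM MgCl2. Compound was preincubated with enzyme for 1 hour at room temperature.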
Consider `CC(C)(C)NC[C@H](O)COc1cccc2c1CCCC2=O`, for which the “activity change, negative = inhibition” value is 5.42% (inactive).
With `NC(=S)N/N=C/c1cccnc1`, the “activity change, negative = inhibition” value was 8.87% (inactive).
Same read-out and setting: under `O=C(O)Cc1csc(-c2ccc(Cl)cc2)n1` stands 3.05% (inactive).
As for `CCCc1ncc(C[n+]2ccccc2C)c(N)n1`, the “activity change, negative = inhibition” value was 0.386% (inactive).
The same measure, in the same setting: under `O=C(NC1CCN(CCc2c[nH]c3ccccc23)CC1)c1ccccc1` stands 7.26% (inactive); under `O=C(N/N=C/c1ccc([N+](=O)[O-])o1)c1ccc(O)cc1`, -22.7% (inactive); under `FC(F)(F)C(F)(F)C(F)(F)C(F)(F)C(F)(F)C(F)(F)C(F)(F)C(F)(F)Br`, 10.4% (inactive).
On the same count and under the same terms, next, `CNCCc1ccccn1`: 0.541% (inactive).
Same read-out and setting: under `CC(C(=O)O)c1cccc(Oc2ccccc2)c1` (centres undefined) stands -7.86% (inactive); under `CN1CCc2cccc3c2[C@H]1Cc1ccc(O)c(O)c1-3`, 8.42% (inactive).
Take `CCN(CC)CCNC(=O)COc1ccc(OC)cc1`: the “activity change, negative = inhibition” value was -4.56% (inactive).
Same read-out and setting: under `CC(=O)N[C@@H](CCC(=O)O)C(=O)O` stands 4.33% (inactive); under `CC(=O)Nc1ccc(OC(=O)c2ccccc2OC(C)=O)cc1`, 8.72% (inactive); under `CC(=O)NO`, 2.12% (inactive).
Turning to `CCN(CC)CCOC(=O)C1(c2ccccc2)CCCC1`, the “activity change, negative = inhibition” value is 9.27% (inactive).
On the same count and under the same terms, under `Cc1ncc(CO)c(C=O)c1O` stands 18.2% (inactive); under `CC(C)[N+](C)(C)CC(O)COc1cccc2ccccc12` (centres undefined), -2.19% (inactive); under `O=C(Oc1cccc2cccnc12)c1ccccc1`, -3.55% (inactive).
On the same count and under the same terms, under `NS(=O)(=O)c1cc(C(=O)O)cc(N2CCCC2)c1Oc1ccccc1` stands 1.04% (inactive); under `Nc1ccc(S(=O)(=O)NCc2ccccc2)cc1`, 1% (inactive).
As for `CCOc1ccc(NC(C)=O)cc1`, the “activity change, negative = inhibition” value was -5.41% (inactive).
As to `CC(=O)OCC1=C(C(=O)O)N2C(=O)[C@@H](NC(=O)CSc3ccncc3)[C@H]2SC1`, the “activity change, negative = inhibition” value was -8.08% (inactive).
On the same count and under the same terms, under `CCCCCCCCCCCCSCCOCCO` stands -21.9% (inactive); under `O=C(O)CCC(=O)Nc1ccc(S(=O)(=O)Nc2nccs2)cc1`, -22.5% (inactive).
Same read-out and setting: under `O=C1C(=O)c2ccccc2C(O)=C1C1CCC(c2ccc(Cl)cc2)CC1` (centres undefined) stands -2.55% (inactive).
Same read-out and setting: under `Cl/C(=C\n1cncn1)c1ccc(Cl)cc1Cl` stands 5.13% (inactive); under `COc1ccc(CN(CCN(C)C)c2ncccn2)cc1`, 6.28% (inactive).
With `COC(=O)C(c1ccccc1Cl)N1CCc2sccc2C1` (centres undefined), the “activity change, negative = inhibition” value is 13.2% (inactive).
The same measure, in the same setting: next, `CC(=O)NCCCCCC(=O)O`: -1% (inactive).
Same read-out and setting: under `CCN1/C(=C/C=C/c2sc3ccccc3[n+]2CC)Sc2ccccc21` stands 6.1% [at 23.8 µM] (inactive).
Same read-out and setting: under `CCCCNc1ccc(C(=O)OCCOCCOCCOCCOCCOCCOCCOCCOCCOC)cc1` stands -8.58% (inactive).
For `CC(C)Cc1ccc(CC(=O)O)cc1`, the “activity change, negative = inhibition” value is 0.85% (inactive).
Same read-out and setting: next, `CN1CCN(c2cc3c(cc2F)c(=O)c(C(=O)O)cn3-c2ccc(F)cc2)CC1`: 3.09% (inactive).
